From PubChem BioAssay (NCATS)
Records with an inconclusive call do not appear. Activity calls are given as the source filed them. Calls come from the whole dose curve; as a rule, active = well fitted cell-killing curve with a large enough effect; inconclusive = small, poorly fitted or top-dose-only effect, or effect the other way; inactive = flat fitted curve, though single readings scatter.

Experiments:
Assay in all cases: Primary qHTS to identify gynecologic anti-cancer compounds using libraries of approved drugs and bioactive compounds (AID 1345084); note: nearly all actives have a fitted effect of over 55% in size
CAOV3 = details: Gynecologic cancer cell panel viability, ATPlite luminescence, 48 h; series mostly up to 57.5 µM
In short: (§1)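 Five-point cytotoxicity, 48 h drug exposure at 37 C, 5% CO2, on cells seeded 16 h beforehand. ATP content read by ATPlite luminescence.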

CASKI = details: Gynecologic cancer cell panel viability, ATPlite luminescence, 48 h; series mostly up to 57.5 µM
In short: as §1

Es-2 = details: Gynecologic cancer cell panel viability, ATPlite luminescence, 48 h; series mostly up to 57.5 µM
In short: as §1

HeLa = details: Gynecologic cancer cell panel viability, ATPlite luminescence, 48 h; series mostly up to 57.5 µM
In short: as §1

Hek293T = details: Gynecologic cancer cell panel viability, ATPlite luminescence, 48 h, control line for the selectivity index; series mostly up to 57.5 µM
In short: as §1

JEG-3 = details: Gynecologic cancer cell panel viability, ATPlite luminescence, 48 h; series mostly up to 57.5 µM
In short: as §1

OV90 = details: Gynecologic cancer cell panel viability, ATPlite luminescence, 48 h; series mostly up to 57.5 µM
In short: as §1

PA-1 = details: Gynecologic cancer cell panel viability, ATPlite luminescence, 48 h; series mostly up to 57.5 µM
In short: as §1

SKOV3 = details: Gynecologic cancer cell panel viability, ATPlite luminescence, 48 h; series mostly up to 57.5 µM
In short: as §1

Tov-21-G = details: Gynecologic cancer cell panel viability, ATPlite luminescence, 48 h; series mostly up to 57.5 µM
In short: as §1

Tov112D = details: Gynecologic cancer cell panel viability, ATPlite luminescence, 48 h; series mostly up to 57.5 µM
In short: as §1
% is set by controls: 0 for no effect and ±100 for the full control effect.

COC1C2=C(COC2=O)C2(C)CCCC(C)(CO)C2C1OC(=O)c1ccccc1 (configuration not stated)
inactive: Potency (CAOV3) | Potency (CASKI) | Potency (Es-2) | Potency (HeLa) | Potency (Hek293T) | Potency (JEG-3) | Potency (OV90) | Potency (PA-1) | Potency (SKOV3) | Potency (Tov-21-G) | Potency (Tov112D)

COC(=O)C1=CO[C@@H](O[C@@H]2O[C@H](CO[C@@H]3O[C@H](COC(=O)/C=C/c4ccc(O)cc4)[C@@H](O)[C@H](O)[C@H]3O)[C@@H](O)[C@H](O)[C@H]2O)[C@@H]2C(CO)=CC[C@H]12
inactive: Potency (CAOV3) | Potency (CASKI) | Potency (Es-2) | Potency (HeLa) | Potency (Hek293T) | Potency (JEG-3) | Potency (OV90) | Potency (PA-1) | Potency (SKOV3) | Potency (Tov-21-G) | Potency (Tov112D)

CC(C)c1cc2c(c(O)c1O[C@@H]1O[C@H](CO)[C@@H](O)[C@H](O)[C@H]1O)CC1(O)CCC(O)C(C)(C)C1CC2 (some centres not stated)
inactive: Potency (CAOV3) | Potency (CASKI) | Potency (Es-2) | Potency (HeLa) | Potency (Hek293T) | Potency (JEG-3) | Potency (OV90) | Potency (PA-1) | Potency (SKOV3) | Potency (Tov-21-G) | Potency (Tov112D)

CC(=O)OC[C@@]12[C@H](O)C[C@]3(C)C(=CCC4[C@@]5(C)CC[C@H](O[C@@H]6O[C@H](C(=O)O)[C@@H](O[C@@H]7O[C@H](CO)[C@@H](O)[C@H](O)[C@H]7O)[C@H](O)[C@H]6O[C@@H]6O[C@H](CO)[C@@H](O)[C@H](O)[C@H]6O)[C@](C)(CO)C5CC[C@]43C)[C@@H]1CC(C)(C)[C@@H](OC(C)=O)[C@@H]2O (some centres not stated)
inactive: activity change, negative = cytotoxicity (CAOV3) 8.05% [at 11.6 µM] | activity change, negative = cytotoxicity (CASKI) 5.42% [at 11.6 µM] | activity change, negative = cytotoxicity (Es-2) 3.37% [at 11.6 µM] | activity change, negative = cytotoxicity (HeLa) 2.68% [at 11.6 µM] | activity change, negative = cytotoxicity (Hek293T) 0.0542% [at 11.6 µM] | activity change, negative = cytotoxicity (JEG-3) -2.75% [at 11.6 µM] | activity change, negative = cytotoxicity (OV90) -1.56% [at 11.6 µM] | activity change, negative = cytotoxicity (PA-1) 0.948% [at 11.6 µM] | activity change, negative = cytotoxicity (SKOV3) 8.16% [at 11.6 µM] | activity change, negative = cytotoxicity (Tov-21-G) 2.04% [at 11.6 µM] | activity change, negative = cytotoxicity (Tov112D) 1.86% [at 11.6 µM]

COC12CC3C(C(C)C1=CC(=O)O2)C(O)C(OC(C)=O)C1C(C)(C)C(OC(C)=O)CCC31C (configuration not stated)
inactive: Potency (CAOV3) | Potency (CASKI) | Potency (Es-2) | Potency (HeLa) | Potency (Hek293T) | Potency (JEG-3) | Potency (OV90) | Potency (PA-1) | Potency (SKOV3) | Potency (Tov-21-G) | Potency (Tov112D)

COc1cc(COC2OC(CO)C(O)C(O)C2O)cc(OC)c1O (configuration not stated)
inactive: Potency (CAOV3) | Potency (CASKI) | Potency (Es-2) | Potency (HeLa) | Potency (Hek293T) | Potency (JEG-3) | Potency (OV90) | Potency (PA-1) | Potency (SKOV3) | Potency (Tov-21-G) | Potency (Tov112D)

CC1CC(O)C2(C)C(C(=O)O)=CCCC2C1(C)CCc1ccoc1 (configuration not stated)
inactive: Potency (CAOV3) | Potency (CASKI) | Potency (Es-2) | Potency (HeLa) | Potency (Hek293T) | Potency (JEG-3) | Potency (OV90) | Potency (PA-1) | Potency (SKOV3) | Potency (Tov-21-G) | Potency (Tov112D)

CO[C@@H](Cc1ccc(OCCc2nc(-c3ccccc3)oc2C)c2ccsc12)C(=O)O
inactive: Potency (CAOV3) | Potency (CASKI) | Potency (Es-2) | Potency (HeLa) | Potency (Hek293T) | Potency (JEG-3) | Potency (OV90) | Potency (PA-1) | Potency (SKOV3) | Potency (Tov-21-G) | Potency (Tov112D)

CCNC(=O)[C@H]1O[C@H](n2cnc3c(NCC(c4ccccc4)c4ccccc4)nc(C(=O)NCCNC(=O)NC4CCN(c5ccccn5)CC4)nc32)[C@H](O)[C@@H]1O
inactive: Potency (CAOV3) | Potency (CASKI) | Potency (Es-2) | Potency (HeLa) | Potency (Hek293T) | Potency (JEG-3) | Potency (OV90) | Potency (PA-1) | Potency (SKOV3) | Potency (Tov-21-G) | Potency (Tov112D)

CC1OC(O[C@H]2[C@@H](O)C[C@@]3(C)C([C@H](O)C[C@]4(C)C3CC=C3C5CC(C)(C)CC[C@]5(C(=O)OC5OC(CO)C(O)C(O)C5OC5OCC(OC6OCC(OC7OCC(O)C(O)C7O)C(O)C6O)C(OC6OCC(O)(CO)C6O)C5O)CC[C@]34C)[C@]2(C)CO)C(O)C(O)C1O (some centres not stated)
inactive: activity change, negative = cytotoxicity (CAOV3) -2.76% [at 6.55 µM] | activity change, negative = cytotoxicity (CASKI) 1.71% [at 6.55 µM] | activity change, negative = cytotoxicity (Es-2) -1.65% [at 6.55 µM] | activity change, negative = cytotoxicity (HeLa) 2.57% [at 6.55 µM] | activity change, negative = cytotoxicity (Hek293T) -2% [at 6.55 µM] | activity change, negative = cytotoxicity (JEG-3) -1.46% [at 6.55 µM] | activity change, negative = cytotoxicity (OV90) 3.36% [at 6.55 µM] | activity change, negative = cytotoxicity (PA-1) 2.16% [at 6.55 µM] | activity change, negative = cytotoxicity (SKOV3) -0.54% [at 6.55 µM] | activity change, negative = cytotoxicity (Tov-21-G) -10.9% [at 6.55 µM] | activity change, negative = cytotoxicity (Tov112D) 7.32% [at 6.55 µM]

C[C@@H]1O[C@@H](O[C@H]2[C@H](OC(=O)[C@]34CCC(C)(C)C[C@H]3C3=CCC5[C@@]6(C)CC[C@H](O[C@@H]7O[C@H](CO[C@@H]8OC[C@H](O)[C@H](O)[C@H]8O)[C@@H](O)[C@H](O)[C@H]7O)C(C)(C)C6CC[C@@]5(C)[C@]3(C)C[C@H]4O)OC[C@@H](O)[C@@H]2O)[C@H](O)[C@H](O)[C@H]1O[C@@H]1OC[C@H](O)[C@H](O[C@@H]2OC[C@@H](O)[C@H](O)[C@H]2O)[C@H]1O (some centres not stated)
inactive: activity change, negative = cytotoxicity (CAOV3) -15.5% [at 6.55 µM] | activity change, negative = cytotoxicity (CASKI) -13.2% [at 6.55 µM] | activity change, negative = cytotoxicity (Es-2) -2.02% [at 6.55 µM] | activity change, negative = cytotoxicity (HeLa) 18.3% [at 6.55 µM] | activity change, negative = cytotoxicity (Hek293T) -6.63% [at 6.55 µM] | activity change, negative = cytotoxicity (JEG-3) -1.75% [at 6.55 µM] | activity change, negative = cytotoxicity (OV90) -10.8% [at 6.55 µM] | activity change, negative = cytotoxicity (PA-1) 1.4% [at 6.55 µM] | activity change, negative = cytotoxicity (SKOV3) 14.1% [at 6.55 µM] | activity change, negative = cytotoxicity (Tov-21-G) -9.88% [at 6.55 µM] | activity change, negative = cytotoxicity (Tov112D) 9.32% [at 6.55 µM]

CC1(C)CC[C@]2(C(=O)O[C@@H]3O[C@H](CO)[C@@H](O)[C@H](O)[C@H]3O)CC[C@]3(C)C(=CCC4[C@@]5(C)C[C@@H](O)[C@H](O)[C@@](C)(CO)C5CC[C@]43C)C2C1 (some centres not stated)
inactive: Potency (CAOV3) | Potency (CASKI) | Potency (Es-2) | Potency (HeLa) | Potency (Hek293T) | Potency (JEG-3) | Potency (OV90) | Potency (PA-1) | Potency (SKOV3) | Potency (Tov-21-G) | Potency (Tov112D)
